# Source: PubChem BioAssay (Tox21)
# Results filed as inconclusive are left out. Entries that show only a call come without a potency. The source made the active and inactive calls. Calls come from the whole dose curve; as a rule, active = well fitted cell-killing curve with a large enough effect in the repeat runs; inconclusive = weak or mixed curves, or effect the other way; inactive = no such curve, though single readings can be large or run the other way.
# Test: qHTS assay for identifying genotoxic compounds that show differential cytotoxicity against isogenic chicken DT40 cell lines with known DNA damage response pathways - wild type cell line (AID 743012); note: nearly all actives have a fitted effect of over 60% in size
# Conditions: DT40 wild type chicken cells viability, CellTiter-Glo, 40 h; series mostly up to 68.4 µM
# How it was run: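 Cells (DT40 wild type, 300/well) are treated with DMSO-dissolved compounds after a ~0.5 h pre-incubation and kept 40 h at 37 C/5% CO2. Viability is then measured by CellTiter-Glo luminescence following 30 min at room temperature.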
# Potency is the fitted concentration of half-maximal effect.
row,SMILES,Potency
1,CO[C@@]1(NC(=O)CSCC#N)C(=O)N2C(C(=O)O)=C(CSc3nnnn3C)CS[C@@H]21,inactive
2,Nc1ccc(Oc2ccc(N)c(N)c2)cc1,15.4 µM (active)
3,CCOc1ccc(NS(=O)(=O)c2ccc(N)cc2)nn1,inactive
4,C=CCCC=C,inactive
5,CC(CNC1CCCCC1)OC(=O)c1ccccc1 (stereo unspecified),inactive
6,CCCCC1CCC(=O)O1 (stereo unspecified),inactive
7,CCCN(CCC)C(=O)C(CCC(=O)O)NC(=O)c1ccccc1 (stereo unspecified),inactive
8,CCN(CC)CCOc1ccc(Cc2ccccc2)cc1,0.473 µM (active)
9,CCCCCCCCCCCCCCCCOP(=O)([O-])OCC[N+](C)(C)C,inactive
10,COc1ccc2nc(NC(=O)Nc3ccccc3)sc2c1,18.8 µM (active)
11,O=C(CC(=O)C(F)(F)F)c1ccccc1,inactive
12,CCCCOc1cc(C(=O)NCCN(CC)CC)c2ccccc2n1,11.4 µM (active)
13,Cc1ncc(CO)c(CN)c1O,inactive
14,CCC/C=C/CO,inactive
15,COC(=O)C(C)O (stereo unspecified),inactive
16,CCc1nnc(NS(=O)(=O)c2ccc(N)cc2)s1,inactive
17,O=C(O)[C@@H](O)[C@H](O)[C@H](O)[C@@H](O)C(=O)O,inactive
18,Cc1cc(S(=O)(=O)O)c(N)cc1Cl,inactive
19,O=C(O)c1cccc(Cl)c1Cl,inactive
20,Cc1c(C(=O)NCCO)[n+](=O)c2ccccc2n1[O-],inactive
21,Cc1ccc(C=O)s1,inactive
22,CC1(C)O[C@@H]2C[C@H]3[C@@H]4CCC5=CC(=O)CC[C@]5(C)[C@@]4(F)[C@@H](O)C[C@]3(C)[C@]2(C(=O)CCl)O1,inactive
23,CN1CCN(c2c(F)cc3c(=O)c(C(=O)O)cn4c3c2SCC4)CC1,10.6 µM (active)
24,CCCCc1ccc2nc(NC(=O)OC)[nH]c2c1,0.0569 µM (active)
25,Cc1cc2nc(N)sc2cc1C,61.7 µM (active)

# Test: qHTS assay for identifying genotoxic compounds that show differential cytotoxicity against isogenic chicken DT40 cell lines with known DNA damage response pathways - Rev3 mutant cell line (AID 743014); note: nearly all actives have a fitted effect of over 55% in size
# Conditions: chicken DT40 Rev3-/- viability, CellTiter-Glo, 40 h; series mostly up to 68.4 µM
row,SMILES,Potency
1,CO[C@@]1(NC(=O)CSCC#N)C(=O)N2C(C(=O)O)=C(CSc3nnnn3C)CS[C@@H]21,inactive
2,Nc1ccc(Oc2ccc(N)c(N)c2)cc1,7.7 µM (active)
3,CCOc1ccc(NS(=O)(=O)c2ccc(N)cc2)nn1,inactive
4,C=CCCC=C,inactive
5,Nc1cccc(S(=O)(=O)O)c1,inactive
6,CC(CNC1CCCCC1)OC(=O)c1ccccc1 (stereo unspecified),inactive
7,Cc1c(-c2ccccc2)oc2c(C(=O)OCCN3CCCCC3)cccc2c1=O,inactive
8,CCCCC1CCC(=O)O1 (stereo unspecified),inactive
9,CCCN(CCC)C(=O)C(CCC(=O)O)NC(=O)c1ccccc1 (stereo unspecified),inactive
10,CCN(CC)CCOc1ccc(Cc2ccccc2)cc1,0.188 µM (active)
11,CCCCCCCCCCCCCCCCOP(=O)([O-])OCC[N+](C)(C)C,inactive
12,COc1ccc2nc(NC(=O)Nc3ccccc3)sc2c1,26.6 µM (active)
13,O=C(O)C(=O)Cc1c[nH]c2ccccc12,inactive
14,CCCCOc1cc(C(=O)NCCN(CC)CC)c2ccccc2n1,5.07 µM (active)
15,Cc1ncc(CO)c(CN)c1O,inactive
16,CCC/C=C/CO,inactive

row,SMILES,Potency
1,COC(=O)C(C)O (stereo unspecified),inactive
2,CCc1nnc(NS(=O)(=O)c2ccc(N)cc2)s1,inactive
3,N#Cc1ccc(C(c2ccc(C#N)cc2)n2cncn2)cc1,inactive
4,O=C(O)[C@@H](O)[C@H](O)[C@H](O)[C@@H](O)C(=O)O,inactive
5,Cc1cc(S(=O)(=O)O)c(N)cc1Cl,inactive
6,O=C(O)c1cccc(Cl)c1Cl,inactive
7,CC(C)(C)c1cccc(O)c1,61.1 µM (active)
8,Cc1ccc(C=O)s1,inactive
9,CC1(C)O[C@@H]2C[C@H]3[C@@H]4CCC5=CC(=O)CC[C@]5(C)[C@@]4(F)[C@@H](O)C[C@]3(C)[C@]2(C(=O)CCl)O1,inactive
10,COc1nc(C)nc(NC(=O)NS(=O)(=O)c2ccccc2OCCCl)n1,inactive
11,CN1CCN(c2c(F)cc3c(=O)c(C(=O)O)cn4c3c2SCC4)CC1,18.8 µM (active)
12,CCCCc1ccc2nc(NC(=O)OC)[nH]c2c1,0.0804 µM (active)
13,CCNCCO,inactive
14,CN(C)CCOc1ccccc1Cc1ccccc1,inactive
15,Cc1cc2nc(N)sc2cc1C,55 µM (active)
